Experimental data published in PubChem BioAssay.
Activity calls are given as the source filed them.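 How the source made its calls: active means fluorescence slope after compound addition differing from the mean of all screened samples at 99.7% confidence, in either direction; inactive means the rest.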

The compounds below were run against Alpha-2C adrenergic receptor (Homo sapiens) (UniProt P18825) (assay: modulators of alpha2C/GIRK thallium flux, primary screen, cell-based, HEK293 alpha2C/GIRK1/2 (AID 624;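 further: slope of fluorescence ratio to pre-addition baseline per second over 15 to 24 s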)). Settings: thallium flux BTC fluorescence, at 10 µM, actives lie on both sides.
Alpha-2C adrenergic receptor (Homo sapiens), sequence (P18825 whole entry, looked up): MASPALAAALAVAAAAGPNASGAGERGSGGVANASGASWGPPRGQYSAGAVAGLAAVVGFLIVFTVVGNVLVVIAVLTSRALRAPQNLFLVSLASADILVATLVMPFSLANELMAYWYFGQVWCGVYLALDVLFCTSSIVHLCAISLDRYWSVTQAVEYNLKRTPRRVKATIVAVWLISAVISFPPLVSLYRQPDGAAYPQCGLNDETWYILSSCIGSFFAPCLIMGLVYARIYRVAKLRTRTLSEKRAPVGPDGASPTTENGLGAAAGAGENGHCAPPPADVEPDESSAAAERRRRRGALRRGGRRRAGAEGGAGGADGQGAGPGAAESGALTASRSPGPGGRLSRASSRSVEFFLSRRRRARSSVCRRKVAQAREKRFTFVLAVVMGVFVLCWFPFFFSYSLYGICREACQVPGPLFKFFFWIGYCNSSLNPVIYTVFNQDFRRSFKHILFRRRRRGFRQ

slope, inactive:
CCCCCn1c(CN2CCN(C(=O)c3ccco3)CC2)nc2c1c(=O)n(C)c(=O)n2C 0.00727
Cc1cc(C(=O)COC(=O)C2COc3ccccc3O2)c(C)n1CC1CCCO1 (stereo unspecified) 0.00612
COC(=O)Oc1c(Br)c(=O)oc2ccccc12 0.00521
CCOC(=O)CN1CC23C=CC(O2)C(C(=O)Nc2ccc(OCC)cc2)C3C1=O (stereo unspecified) 0.00673
O=C(Cn1cc2c(n1)CCCC2)NCCc1ccccc1 0.00628
CCCC1(C(=O)OCC)NC(c2ccc(N(C)C)cc2)C2C(=O)N(c3ccc(F)cc3)C(=O)C21 (stereo unspecified) 0.00411
COC(=O)c1ccc(NC(=O)CN2CCCC2)cc1 0.00467
C=CCc1ccccc1OCCCCN1CCCC1 0.00605
O=C(NCc1ccc2c(c1)OCO2)c1ccccn1 0.00534
O=C(CSc1nnc(NC(=O)C2CCC2)s1)NC1CC1 0.00536
CCOC(=O)Cc1nnc2c(Nc3ccc(C)cc3)nc3nonc3n12 0.00447
COc1ccc(C(=O)NCC(=O)NC2=NCCS2)cc1 0.00756
Cc1nc(NC(=O)c2ccccc2)sc1-c1csc(NCc2ccco2)n1 0.0038
COc1ccccc1-c1nnc(SCC(=O)NC2CCCCC2)o1 0.00636
O=C(CSc1nnnn1-c1ccc(Cl)cc1)NC(=O)Nc1ccc2c(c1)OCCO2 0.00808
O=C(CCC(=O)c1cccs1)NCc1ccccc1 0.0103
